Measured values published in article PMC5540273 (PLoS ONE, 2017).

system: T1, ERK1; details: concentration: 1 μM, replicates: in singlicate; n = 1
T1 construct: gene MAPK3
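Also: KINOMEscan kinase panel screen.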

| SMILES | %Inh [%] |
| --- | --- |
| CN1CCN(Cc2cccc(-c3ccc4c(Nc5ccc(Oc6ccccc6)cc5)ccnc4c3)c2)CC1 [GW578342] | 4 |
| Nc1ncc(-c2ccc3nccc(-c4ccncc4)c3c2)cc1S(=O)(=O)N1CCOCC1 [GSK1627798] | 0 |
| CN(C)S(=O)(=O)c1cc(-c2ccc3nccc(-c4cccc(S(N)(=O)=O)c4)c3c2)cnc1N [GSK1669921] | 3 |
| CCn1c(-c2nonc2N)nc2c(C#CC(C)(C)O)ncc(OCCCCN)c21.O=C(O)C(F)(F)F.O=C(O)C(F)(F)F [GSK507274] | 0 |
| Cc1ccc(C)c(NC(=O)NC2CCN(c3ccnc(Nc4ccc(F)cc4)n3)C2)c1 (stereo not drawn) [GSK1379720] | 35 |

system: T2, ERK2; details: concentration: 1 μM, replicates: in singlicate; n = 1
T2 construct: gene MAPK1

| SMILES | %Inh [%] |
| --- | --- |
| Cn1cc(-c2[nH]c3cc(NC(=O)[C@H](N)C4CCCCC4)cc4c3c2C=NNC4=O)cn1 | 22 |
| O=C(Nc1ccccc1F)NC1CCN(c2ccnc(Nc3ccc(F)cc3)n2)CC1 [GSK1379800] | 0 |
| Cc1ccc(F)c(C(=O)Nc2cccc(-c3nn4ccccc4c3-c3ccnc(Nc4cccc(F)c4)n3)c2)c1F [GSK361061] | 0 |
| O=C(O)C(F)(F)F.O=C(O)C(F)(F)F.O=c1[nH]ccc2nc(N[C@@H]3CCCNC3)nc(Nc3ccc(S(=O)(=O)N4CCOCC4)cc3)c12 [GSK2177277] | 72 |
| CN1CCN(CCCNc2nccc(-c3c(-c4ccc(F)cc4)nn4cc(C(F)(F)F)ccc34)n2)CC1 [GW621581] | 0 |
| CSc1cccc2c(-c3ccncn3)c(-c3ccc(F)cc3)nn12 [GW514786] | 6 |
| O=C(Nc1cccc(-c2nn3ccccc3c2-c2ccnc(Nc3cccc(C(F)(F)F)c3)n2)c1)c1c(F)cccc1F [GSK292658] | 0 |
| COc1ccc(Nc2nccc(N3CCC(NC(=O)Nc4cccc(OC)c4)C3)n2)cc1 (stereo not drawn) [GSK1379742] | 0 |
| Cc1cccc(NC(=O)Nc2ccc(Oc3ncnc4ccn(C)c34)cc2)c1 | 20 |
| O=C(NC1CCN(c2ccnc(Nc3ccc(F)cc3)n2)C1)c1cc2ccccc2s1 (stereo not drawn) [GSK1379716] | 23 |
| O=c1[nH]cc(-c2ccc(N3CCOCC3)cc2)c2sc(-c3cn[nH]c3)cc12 [GSK2276055] | 0 |
| Nc1ncc(-c2cccnc2)c2scc(-c3ccc4c(c3)CCN4C(=O)Cc3ccccc3)c12 [GSK683281] | 11 |
| O=C(Nc1cccc(Oc2ccc3nc(NC(=O)C4CC4)cn3n2)c1)c1ccccc1C(F)(F)F | 0 |
| Cl.Cl.NCC(NCc1ccc(-c2ccnc3[nH]ccc23)s1)c1ccccc1 (stereo not drawn) [GSK1321565] | 0 |
| COc1ccc(CNC(=O)NC2CCN(c3ccnc(Nc4ccc(F)cc4)n3)CC2)cc1 [GSK1379788] | 0 |
| CCn1c(-c2nonc2N)nc2c(C#CC(C)(C)O)nc(OC[C@H](N)c3ccccc3)cc21 [GSK943949] | 3 |
| CN(c1ccc(NC(=O)Nc2cc(C(F)(F)F)ccc2F)cc1)c1ccnc(Nc2ccc(S(N)(=O)=O)cc2)n1 [GW809893] | 0 |
| O=C(Nc1n[nH]c2nc(-c3ccc(O)cc3)ccc12)C1CC1 [SB-710363] | 0 |
| O=C(Nc1cccc(-c2nn3ccccc3c2-c2ccnc(Nc3cccc(F)c3)n2)c1)c1c(F)ccc(F)c1Cl [GSK357952] | 0 |

| SMILES | %Inh [%] |
| --- | --- |
| Nc1ncnc2c1nc(-c1ccccc1)n2-c1ccccc1 [SKF-97293] | 10 |
| Cc1cccc(Nc2nc(N[C@H]3CCNC3)ncc2C(N)=O)c1.Cl [GSK2197149] | 0 |
| COc1cccc(C2=C(Nc3ccc(Cl)c(C(=O)O)c3)C(=O)NC2=O)c1 [SB-390769] | 0 |
| COc1cc(Nc2nccc(-c3c(-c4cccc(NC(=O)c5c(F)cccc5F)c4)nn4ccccc34)n2)cc(OC)c1OC [GSK323521] | 36 |
| CC(=O)Nc1nc2cnc(Nc3cc(NC(=O)c4cccc(C5(C#N)CC5)c4Cl)ccc3C)nc2s1 | 14 |
| c1ccc(Oc2ccc(Nc3ccnc4cc(-c5ccc(CNCCN6CCOCC6)o5)ccc34)cc2)nc1 [GW567145] | 0 |
| CNC(=O)c1ccccc1Nc1nc(Nc2ccc(N3CCOCC3)cc2)ncc1Cl.Cl [GSK1576028] | 68 |
| Cl.Cl.NCC(NC(=O)c1cc(-c2ccccc2)c(-c2ccnc3[nH]ccc23)s1)c1ccccc1 (stereo not drawn) [GSK1321561] | 16 |
| Fc1ccc(-c2ncn(C3CCNCC3)c2-c2ccnc(Oc3ccc(-c4ccccc4)cc3)n2)cc1 [SB-245391] | 2 |
| Cn1cc(-c2ccc3c(c2)CCN3C(=O)Cc2cccc(F)c2)c2c(N)ncnc21 [GSK2603358] | 6 |
| COc1cc(Nc2nccc(N3CCC(NC(=O)c4cc5ccccc5s4)C3)n2)cc(OC)c1OC (stereo not drawn) [GSK1379760] | 9 |
| CC(=O)N1CCN(c2ccc(Nc3nccc(-c4sc(C(C)C)nc4-c4cccc(NS(=O)(=O)c5cccc(Cl)c5)c4)n3)cn2)CC1 [GSK1660437] | 98.8 |
| COc1cc(Nc2ncc3c(C)nc(-c4cc5ccccc5[nH]4)n3n2)cc(OC)c1OC [GW869516] | 0 |
| CN1CCN(Cc2cccc(-c3ccc4c(Nc5ccc(Oc6ccccc6)cc5)ccnc4c3)c2)CC1 [GW578342] | 0 |
| Nc1ncc(-c2ccc3nccc(-c4ccncc4)c3c2)cc1S(=O)(=O)N1CCOCC1 [GSK1627798] | 0 |
| CN(C)S(=O)(=O)c1cc(-c2ccc3nccc(-c4cccc(S(N)(=O)=O)c4)c3c2)cnc1N [GSK1669921] | 0 |
| CCn1c(-c2nonc2N)nc2c(C#CC(C)(C)O)ncc(OCCCCN)c21.O=C(O)C(F)(F)F.O=C(O)C(F)(F)F [GSK507274] | 1 |
| Cc1ccc(C)c(NC(=O)NC2CCN(c3ccnc(Nc4ccc(F)cc4)n3)C2)c1 (stereo not drawn) [GSK1379720] | 0 |
